Rows were chosen to be rich in hits. Some 21% of all compounds tested hit in one or more screens of this group.
Cycloheximide cs: affects cycloheximide protein synthesis inhibition readout, counter-screen; cell reporter, cycloheximide protein synthesis inhibition counterscreen; max response, %; 300,000 compounds, 12% hits; in the data active = max response mostly above about 13%, no sharp cut-off; inactive = mostly below about 14%; also: read at 38.3 µM for the half of the compounds with a filed dose; 0% is about no effect
Sm TGR inh: blocks Schistosoma mansoni thioredoxin glutathione reductase. Q962Y6. purified TGR, DTNB reduction, TNB absorbance 405 nm. Potency, µM (doses to about 114 µM), without a hit: top-dose activity change, negative = inhibition, actives largely listed as inhibitors. 360,000 compounds, 3% hits. AID 485364; also: potency is read from the fitted curve at half-maximal effect; % is scaled to controls: 0 for no effect and ±100 for the full control effect; nearly all actives have a fitted effect of over 60% in size
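TGR 20 nM + NADPH 100 uM (dispensed conc.), cpd preinc 15 min RT; start with NADPH (500 uM addition) then DTNB (15 mM addition). Kinetic TNB absorbance, 405 nm filter. Four-parameter Hill fit across titration.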
NS1 function inh: inhibitors of influenza NS1 protein function. Potency, µM (highest dose often 46.1 µM), inactives show top-dose activity, positive = more growth. AID 2326. 270,000 compounds, 0.4% hits; calls by dose curve; also: potency is read from the fitted curve at half-maximal effect; actives are rising curves; nearly all actives have a fitted effect of over 50% in size
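Compounds were scored for reversing the slow growth caused by influenza A NS1 in S. cerevisiae, measured by optical density at 600 nm. Assay medium contained 2% galactose at pH 6.0; NS1-free yeast of the same strain were the positive control.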
Pf growth 48h: P. falciparum growth inhibition at 48 hours (one generation) | P. falciparum luciferase growth in erythrocytes, 48 h | Potency, µM (top dose mostly 28.7 µM), without a hit: top-dose activity change, negative = inhibition, hits mostly inhibitors | 310,000 compounds, 5.9% hits; also: potency is read from the fitted curve at half-maximal effect; % is scaled to controls: 0 for no effect and ±100 for the full control effect
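Cell-based growth assay: transgenic P. falciparum expressing firefly luciferase, cultured in red cells within RPMI 1640 containing 0.5% w/v Albumax, 24 mM bicarbonate and gentamycin. A drop in luciferase activity indicates inhibition.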
Shiga inhibitor: Shiga toxin inhibition; Vero cells, Shiga toxin protein synthesis inhibition reporter; inhibition, % at 38.7 µM; 290,000 compounds, 9.2% hits; in the data active = inhibition mostly above about 28%, no sharp cut-off; inactive = mostly below about 43%; also: 0% is about no effect
Pf growth 96h: P. falciparum growth inhibition at 96 hours. P. falciparum luciferase reporter growth, 96 h. Potency, µM (titrated, usually from 28.7 µM), for the others: at the highest dose activity change, negative = inhibition, most hits filed as inhibitors. 320,000 compounds, 6.9% hits. AID 504834; also: potency is read from the fitted curve at half-maximal effect; % is scaled to controls: 0 for no effect and ±100 for the full control effect
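Parasite growth measured via integrated firefly luciferase reporter in P. falciparum. Infected erythrocytes at 2% hematocrit, 0.05% parasitemia final were treated 96 hours at 37 C under 5% CO2, and luminescence was read.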
Numbers without * were called inactive; [ ] = another dose, or the depositor's remark. Unless noted, calls follow the shape of the dose curve; as a rule, active = well fitted curve in the direction sought with a large enough effect; inconclusive = small, poorly fitted or top-dose-only effect, or another doubt; inactive = no such curve, though single readings can be large; an effect the other way counts as inactive or inconclusive.

How did COc1ccc(CCNC(=O)CSc2ccc(Br)cc2)cc1OC do in these assays?
Cycloheximide cs: 12; Sm TGR inh: 1%; Pf growth 48h: -10%; Shiga inhibitor: 13; Pf growth 96h: -4%

How did CC1CCCN(C(=O)COC(=O)c2ccc(=O)n(Cc3ccccc3)n2)C1 (stereo unspecified) do in these assays?
Sm TGR inh: 1%; Pf growth 48h: 9%; Pf growth 96h: 15%

Results for O=C(NC1CCCN(Cc2ccc(Cl)cc2)C1)c1c(F)cccc1F (stereo unspecified) ?
Cycloheximide cs: -3; Sm TGR inh: -12%; NS1 function inh: 6%; Pf growth 48h: 43%; Shiga inhibitor: -17; Pf growth 96h: inconclusive

What do the screens show for `CC(C)CC(=O)Nc1cccc(NC(=O)CC(C)C)n1`?
Cycloheximide cs: -4; Sm TGR inh: -1%; NS1 function inh: -7%; Pf growth 48h: 15%; Shiga inhibitor: -12; Pf growth 96h: 41%

How did CCCCNC(=O)CSc1nc(-c2ccc(OC)cc2)cc(C(F)(F)F)n1 do in these assays?
Sm TGR inh: 11%

What do the screens show for `CCOC(=O)c1sc(=NC(=O)c2cccc(Br)c2)n(C)c1C`?
Cycloheximide cs: 20*; Sm TGR inh: 2%; NS1 function inh: -2%; Pf growth 48h: 109%; Shiga inhibitor: 18; Pf growth 96h: 90%

How did CCOCc1c(C(=O)Nc2cc(OCC)c(N3CCOCC3)cc2OCC)oc2ccccc12 do in these assays?
Cycloheximide cs: 4; Sm TGR inh: -3%; Pf growth 48h: 35%; Shiga inhibitor: 13; Pf growth 96h: inconclusive

What do the screens show for `O=C(CCCCn1c(=O)c2ccccc2n(Cc2ccccc2)c1=O)NC1CCN(Cc2ccccc2)CC1`?
Cycloheximide cs: -2; Sm TGR inh: 0%; Pf growth 48h: 5.9µM*; Shiga inhibitor: -6; Pf growth 96h: -10%

What do the screens show for `C/C(=N\NC(=O)c1ccc2c(c1)OCO2)c1ccc2c(c1)OCO2`?
Cycloheximide cs: 35*; Sm TGR inh: 1%; Pf growth 48h: 187%; Shiga inhibitor: 62*; Pf growth 96h: 111%

Results for Clc1ccc2c(c1)C(c1cccs1)=NNC(c1cccnc1)=N2 ?
Cycloheximide cs: -4; Sm TGR inh: -1%; NS1 function inh: 19%; Pf growth 48h: -7%; Shiga inhibitor: 12; Pf growth 96h: 1.7µM*

Results for CC(=O)N1CCN(CC(=O)NC(=O)Nc2ccc3c(c2)OCCO3)CC1 ?
Sm TGR inh: 1%; Pf growth 48h: 25%; Pf growth 96h: 29%

Results for CN(C)C1CCN(CCCOc2ccc(-c3ccc(C#N)cc3)cc2)C1 (stereo unspecified) ?
Cycloheximide cs: 31*; Shiga inhibitor: 2

What do the screens show for `COc1cccc(CN2C(=O)c3ccccc3C2C(=O)NCCc2ccccc2)c1` (stereo unspecified)?
Sm TGR inh: -4%

How did CCOC(=O)C1(Cc2cccc(OC)c2)CCCN(S(=O)(=O)N(C)C)C1 (stereo unspecified) do in these assays?
Cycloheximide cs: -2; Sm TGR inh: -23%; NS1 function inh: -1%; Pf growth 48h: 0%; Shiga inhibitor: -8; Pf growth 96h: inconclusive

Results for Cc1ccc2c(c1)C(=C(C#N)C#N)C(=O)N2CCN1CCCCC1 ?
Cycloheximide cs: -2; Sm TGR inh: -22%; NS1 function inh: 8%; Pf growth 48h: inconclusive; Shiga inhibitor: -16; Pf growth 96h: -8%

How did COc1ccc(C)cc1Nc1nc(C)nc2sc(C)cc12 do in these assays?
Cycloheximide cs: -6; Sm TGR inh: 6%; NS1 function inh: -5%; Pf growth 48h: 0%[0.00184 µM]; Shiga inhibitor: 3; Pf growth 96h: -15%

Results for Cc1cccc(Nc2ccc([N+](=O)[O-])cn2)c1 ?
Cycloheximide cs: 25*; Sm TGR inh: -1%; NS1 function inh: -37%; Pf growth 48h: inconclusive; Shiga inhibitor: 63*; Pf growth 96h: 15%

Results for CC1CC(C)CN(C(=O)c2cccc(N3C(=O)c4ccccc4C3=O)c2)C1 (stereo unspecified) ?
Sm TGR inh: 0%; Pf growth 48h: -17%; Pf growth 96h: inconclusive

Results for CCOc1ccccc1CNc1ccc(O)cc1 ?
Cycloheximide cs: 7; NS1 function inh: 13%; Pf growth 48h: inconclusive; Shiga inhibitor: 23; Pf growth 96h: inconclusive

What do the screens show for `Brc1ccc(-c2csc(NC3=NCCCCC3)n2)cc1`?
Cycloheximide cs: 24*; Sm TGR inh: -5%; NS1 function inh: -1%; Pf growth 48h: 57%; Shiga inhibitor: 36; Pf growth 96h: 13µM*

What do the screens show for `O=C(COC(=O)/C=C/C(=O)N1CCN(c2ccccc2)CC1)NC(c1ccccc1)c1ccccc1`?
Cycloheximide cs: 6; Sm TGR inh: -24%; NS1 function inh: 6%; Pf growth 48h: -78%; Shiga inhibitor: 13; Pf growth 96h: -28%

What do the screens show for `CCOc1ccc(C(=O)N(Cc2nc(-c3cccc(C)c3)no2)C(C)C)cc1`?
Sm TGR inh: 3%

What do the screens show for `CCOC(=O)C1=C(COC(=O)[C@H](C)NS(=O)(=O)c2ccc(NC(C)=O)cc2)NC(=O)NC1C` (stereo partly specified)?
Sm TGR inh: 0%; Pf growth 48h: 5%; Pf growth 96h: 5%

How did COc1cc(-c2noc(C)n2)cc(OC)c1OC do in these assays?
Cycloheximide cs: 9; Sm TGR inh: 25%; NS1 function inh: -1%; Pf growth 48h: 35%; Shiga inhibitor: -10; Pf growth 96h: 21%

How did COc1ccccc1CNC(=O)c1cc(-c2ccccc2C)nn1CC1CC(c2cccnc2)=NO1 (stereo unspecified) do in these assays?
Sm TGR inh: -13%; Pf growth 48h: inconclusive; Pf growth 96h: 4.7µM*

How did COc1cccc(OCCNc2cc(N3CCOCC3)ccc2[N+](=O)[O-])c1 do in these assays?
Cycloheximide cs: 44*; Sm TGR inh: -5%; NS1 function inh: 7%; Pf growth 48h: 15%; Shiga inhibitor: 22; Pf growth 96h: 0.41µM*

Results for N#Cc1c(-c2ccccc2)cc(C2CC2)nc1SCC(=O)c1cccs1 ?
Cycloheximide cs: 10; Sm TGR inh: 11%; NS1 function inh: 4%; Pf growth 48h: inconclusive; Shiga inhibitor: -24; Pf growth 96h: inconclusive

How did Cc1nc(N)sc1-c1csc(Nc2ccccn2)n1 do in these assays?
Cycloheximide cs: 34*; Sm TGR inh: 0%; NS1 function inh: -2%; Pf growth 48h: 86%; Shiga inhibitor: 122*; Pf growth 96h: 22%

Results for CCC(=O)Nc1ccccc1-c1nc2ccccc2n(C(CC)C(=O)Nc2cccc(C(C)=O)c2)c1=O (stereo unspecified) ?
Sm TGR inh: 8%

Results for CCCCCn1c(=S)[nH]c2ncccc2c1=O ?
Cycloheximide cs: 2; Sm TGR inh: -30%; NS1 function inh: -4%; Pf growth 48h: 2%; Shiga inhibitor: -8; Pf growth 96h: 9.3µM*

How did C/C(=N\NC(=O)c1cccs1)c1ccc2c(c1)OCO2 do in these assays?
Cycloheximide cs: 64*; Sm TGR inh: 7%; NS1 function inh: -10%; Pf growth 48h: 0%; Shiga inhibitor: 117*; Pf growth 96h: 16%

What do the screens show for `CC(=O)c1cccc(NC(=O)C(C)OC(=O)c2ccc(-n3cnnn3)cc2)c1` (stereo unspecified)?
Sm TGR inh: 0%; Pf growth 48h: 10µM*; Pf growth 96h: 12µM*

Bioassay records from PubChem.
